Columns and labels:
Assay in all cases: DAPPL (digital affinity profiling via proximity ligation, sequencing); 10 mM Tris-HCl pH 7.5, 50 mM NaCl, 1 mM DTT, 4% glycerol, room temperature, 30 min; GST-TFs on glutathione beads, 16-mer random dsDNA library, 0.1% formaldehyde crosslink after washing; high values mean tight binding
Details in all cases: protein: recombinant; tags: N-terminal GST; dsDNA, one strand shown
[1] = target: T1, FLI1 (Homo sapiens, UniProt Q01543 1-452)
T1 sequence: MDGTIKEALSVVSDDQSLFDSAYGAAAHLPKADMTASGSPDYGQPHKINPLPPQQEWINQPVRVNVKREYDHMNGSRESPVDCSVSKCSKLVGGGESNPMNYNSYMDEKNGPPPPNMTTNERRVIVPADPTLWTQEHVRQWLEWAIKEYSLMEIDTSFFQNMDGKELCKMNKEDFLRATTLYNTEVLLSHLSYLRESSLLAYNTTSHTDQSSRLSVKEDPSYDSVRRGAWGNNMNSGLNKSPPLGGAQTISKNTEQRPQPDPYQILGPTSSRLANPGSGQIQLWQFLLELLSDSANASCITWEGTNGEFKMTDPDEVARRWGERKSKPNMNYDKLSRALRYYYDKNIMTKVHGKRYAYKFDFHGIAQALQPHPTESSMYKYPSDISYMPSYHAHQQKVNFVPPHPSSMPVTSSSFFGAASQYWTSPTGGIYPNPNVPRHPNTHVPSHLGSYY
Summary of the method: (§1)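 The binding signal reported is, for every hexamer, its read frequency for a factor over its read frequency for the tag-only sample. Reads came from pools of yeast-expressed, GST-fused human transcription factors on glutathione beads, barcoded with DNA and mixed with that sample, which were incubated with 200 nmole of a random double-stranded 16-mer DNA library in Tris/NaCl/DTT/glycerol buffer at room temperature for 30 min. After washing, the pools were crosslinked with 0.1% formaldehyde, proximity-ligated with BsaI/T4 ligase for 1 h at 37 °C, PCR-amplified and sequenced on an Illumina NextSeq500.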

[2] = target: T2, ELK1 (Homo sapiens, UniProt P19419 1-428)
T2 sequence: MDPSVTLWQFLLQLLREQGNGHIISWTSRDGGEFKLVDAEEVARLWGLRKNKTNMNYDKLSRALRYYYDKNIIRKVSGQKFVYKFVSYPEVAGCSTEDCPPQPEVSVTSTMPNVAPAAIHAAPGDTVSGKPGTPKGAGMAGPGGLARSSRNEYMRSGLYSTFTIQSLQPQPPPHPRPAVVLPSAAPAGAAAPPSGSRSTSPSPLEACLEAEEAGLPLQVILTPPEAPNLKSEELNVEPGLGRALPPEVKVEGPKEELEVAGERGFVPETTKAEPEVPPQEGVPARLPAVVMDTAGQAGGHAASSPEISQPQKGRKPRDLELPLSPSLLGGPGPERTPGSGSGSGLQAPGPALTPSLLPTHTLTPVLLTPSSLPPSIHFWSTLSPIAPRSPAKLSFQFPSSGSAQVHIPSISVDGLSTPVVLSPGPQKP
Summary of the method: as §1

[3] = target: T3, GABPA (Homo sapiens, UniProt Q06546 1-454)
T3 sequence: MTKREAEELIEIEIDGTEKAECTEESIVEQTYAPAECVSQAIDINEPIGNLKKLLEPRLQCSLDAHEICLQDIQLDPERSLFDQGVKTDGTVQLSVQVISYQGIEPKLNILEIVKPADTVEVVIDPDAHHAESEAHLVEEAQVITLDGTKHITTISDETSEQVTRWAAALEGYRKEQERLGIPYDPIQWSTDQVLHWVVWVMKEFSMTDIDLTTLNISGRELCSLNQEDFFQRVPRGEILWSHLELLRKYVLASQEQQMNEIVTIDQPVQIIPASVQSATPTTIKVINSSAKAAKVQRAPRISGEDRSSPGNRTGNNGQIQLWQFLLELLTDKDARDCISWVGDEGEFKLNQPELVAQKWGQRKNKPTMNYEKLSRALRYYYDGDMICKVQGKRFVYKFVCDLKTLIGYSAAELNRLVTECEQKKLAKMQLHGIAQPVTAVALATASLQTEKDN
Summary of the method: as §1

[4] = target: T4, ERG (Homo sapiens, UniProt P11308 1-479)
T4 sequence: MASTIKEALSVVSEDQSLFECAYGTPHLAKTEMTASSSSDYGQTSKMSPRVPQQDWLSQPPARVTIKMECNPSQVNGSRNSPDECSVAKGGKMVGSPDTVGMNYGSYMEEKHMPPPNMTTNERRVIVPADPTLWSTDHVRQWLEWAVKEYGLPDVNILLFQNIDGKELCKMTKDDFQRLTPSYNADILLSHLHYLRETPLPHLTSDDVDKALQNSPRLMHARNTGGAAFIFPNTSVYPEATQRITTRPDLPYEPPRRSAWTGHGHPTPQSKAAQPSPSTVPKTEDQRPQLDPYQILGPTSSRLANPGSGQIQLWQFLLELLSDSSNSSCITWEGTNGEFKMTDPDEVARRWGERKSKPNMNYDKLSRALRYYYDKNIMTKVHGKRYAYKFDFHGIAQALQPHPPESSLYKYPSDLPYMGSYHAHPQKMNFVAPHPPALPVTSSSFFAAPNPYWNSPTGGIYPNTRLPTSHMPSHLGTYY
Summary of the method: as §1

[5] = target: ELF1 (Homo sapiens, UniProt P32519 1-619)
Sequence of ELF1 (P32519 whole entry): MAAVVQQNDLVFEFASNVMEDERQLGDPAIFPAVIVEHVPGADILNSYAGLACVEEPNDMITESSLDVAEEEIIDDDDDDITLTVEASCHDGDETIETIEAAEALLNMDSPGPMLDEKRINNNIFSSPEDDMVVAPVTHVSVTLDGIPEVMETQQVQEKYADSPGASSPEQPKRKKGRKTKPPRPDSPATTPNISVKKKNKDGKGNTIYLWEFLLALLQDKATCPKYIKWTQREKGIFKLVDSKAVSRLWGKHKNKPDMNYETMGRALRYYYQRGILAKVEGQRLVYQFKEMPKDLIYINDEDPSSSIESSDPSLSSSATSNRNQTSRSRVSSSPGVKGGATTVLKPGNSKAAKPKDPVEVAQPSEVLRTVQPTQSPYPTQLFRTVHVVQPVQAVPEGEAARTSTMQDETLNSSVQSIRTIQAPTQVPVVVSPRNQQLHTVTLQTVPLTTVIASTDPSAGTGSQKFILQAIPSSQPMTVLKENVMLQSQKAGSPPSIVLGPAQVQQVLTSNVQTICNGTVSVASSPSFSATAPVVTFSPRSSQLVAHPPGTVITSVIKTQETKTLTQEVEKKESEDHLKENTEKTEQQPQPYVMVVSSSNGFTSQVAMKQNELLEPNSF
Summary of the method: as §1

[6] = target: T5, EHF (Homo sapiens, UniProt Q9NZC4 1-300)
T5 sequence: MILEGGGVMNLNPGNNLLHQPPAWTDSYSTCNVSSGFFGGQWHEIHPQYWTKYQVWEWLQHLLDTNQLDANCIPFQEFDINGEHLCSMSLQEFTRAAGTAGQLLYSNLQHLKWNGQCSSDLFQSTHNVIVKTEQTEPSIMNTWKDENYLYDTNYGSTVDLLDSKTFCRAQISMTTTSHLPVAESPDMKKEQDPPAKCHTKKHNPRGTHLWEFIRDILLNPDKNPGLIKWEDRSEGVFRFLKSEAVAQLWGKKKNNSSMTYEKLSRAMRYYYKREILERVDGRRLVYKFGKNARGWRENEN
Summary of the method: as §1

[7] = target: SPI1 (Homo sapiens, UniProt P17947 1-270)
Summary of the method: as §1

[8] = target: SPIB (Homo sapiens, UniProt Q01892 1-262)
Sequence of SPIB (Q01892 whole entry): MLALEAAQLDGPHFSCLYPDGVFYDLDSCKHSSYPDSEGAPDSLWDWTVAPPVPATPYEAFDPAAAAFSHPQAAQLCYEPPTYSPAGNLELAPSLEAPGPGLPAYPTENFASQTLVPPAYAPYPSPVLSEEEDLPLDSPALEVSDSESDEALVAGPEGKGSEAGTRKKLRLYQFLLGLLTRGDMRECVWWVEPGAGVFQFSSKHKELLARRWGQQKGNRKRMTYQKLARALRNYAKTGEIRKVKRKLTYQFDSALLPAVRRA
Summary of the method: as §1

[9] = target: T6, ELK3 (Homo sapiens, UniProt P41970 1-407)
T6 sequence: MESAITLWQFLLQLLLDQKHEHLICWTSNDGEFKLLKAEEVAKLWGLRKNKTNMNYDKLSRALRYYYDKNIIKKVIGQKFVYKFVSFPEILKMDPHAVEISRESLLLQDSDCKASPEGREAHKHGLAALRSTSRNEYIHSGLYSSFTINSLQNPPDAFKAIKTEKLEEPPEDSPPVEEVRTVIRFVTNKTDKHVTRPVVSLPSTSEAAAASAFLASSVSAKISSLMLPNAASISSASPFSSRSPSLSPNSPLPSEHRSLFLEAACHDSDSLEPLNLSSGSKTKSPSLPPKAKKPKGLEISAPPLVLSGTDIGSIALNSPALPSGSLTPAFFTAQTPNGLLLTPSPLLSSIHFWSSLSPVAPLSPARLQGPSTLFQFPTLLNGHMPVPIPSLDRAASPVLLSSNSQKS
Summary of the method: as §1

[10] = target: T7, FEV (Homo sapiens, UniProt Q99581 1-238)
T7 sequence: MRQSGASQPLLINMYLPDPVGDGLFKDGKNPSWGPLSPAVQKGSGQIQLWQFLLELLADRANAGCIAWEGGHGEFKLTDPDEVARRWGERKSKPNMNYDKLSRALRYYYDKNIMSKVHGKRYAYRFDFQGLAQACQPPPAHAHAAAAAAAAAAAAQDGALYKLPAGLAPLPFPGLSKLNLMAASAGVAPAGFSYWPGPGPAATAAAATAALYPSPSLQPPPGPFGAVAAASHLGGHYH
Summary of the method: as §1

[11] = target: ETV5 (Homo sapiens, UniProt P41161 1-510)
Sequence of ETV5 (P41161 whole entry): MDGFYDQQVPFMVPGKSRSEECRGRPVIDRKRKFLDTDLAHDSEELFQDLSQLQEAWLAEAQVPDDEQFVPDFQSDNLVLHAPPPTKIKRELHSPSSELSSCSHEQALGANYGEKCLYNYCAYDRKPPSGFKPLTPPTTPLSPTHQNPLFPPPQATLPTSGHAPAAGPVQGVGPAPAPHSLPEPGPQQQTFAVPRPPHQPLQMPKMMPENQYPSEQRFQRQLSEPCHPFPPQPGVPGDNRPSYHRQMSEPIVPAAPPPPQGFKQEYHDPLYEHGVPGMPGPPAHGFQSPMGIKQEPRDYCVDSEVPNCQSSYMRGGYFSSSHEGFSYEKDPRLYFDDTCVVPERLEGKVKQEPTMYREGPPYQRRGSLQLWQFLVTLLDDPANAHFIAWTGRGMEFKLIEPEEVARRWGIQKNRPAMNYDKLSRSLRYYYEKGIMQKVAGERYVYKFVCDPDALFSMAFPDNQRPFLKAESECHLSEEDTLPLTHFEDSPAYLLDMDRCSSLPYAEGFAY
Summary of the method: as §1

[12] = target: T8, SPIC (Homo sapiens, UniProt Q8N5J4 1-248)
T8 sequence: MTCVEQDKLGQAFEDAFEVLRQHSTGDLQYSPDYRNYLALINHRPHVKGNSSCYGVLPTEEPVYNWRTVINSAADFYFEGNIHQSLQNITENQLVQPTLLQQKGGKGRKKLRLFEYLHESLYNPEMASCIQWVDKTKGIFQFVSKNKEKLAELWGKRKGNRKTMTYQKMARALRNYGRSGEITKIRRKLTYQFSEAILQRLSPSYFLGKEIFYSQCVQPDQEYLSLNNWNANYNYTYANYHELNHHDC
Summary of the method: as §1

[13] = target: ELF4 (Homo sapiens, UniProt Q99607 1-663)
Sequence of ELF4 (Q99607 whole entry): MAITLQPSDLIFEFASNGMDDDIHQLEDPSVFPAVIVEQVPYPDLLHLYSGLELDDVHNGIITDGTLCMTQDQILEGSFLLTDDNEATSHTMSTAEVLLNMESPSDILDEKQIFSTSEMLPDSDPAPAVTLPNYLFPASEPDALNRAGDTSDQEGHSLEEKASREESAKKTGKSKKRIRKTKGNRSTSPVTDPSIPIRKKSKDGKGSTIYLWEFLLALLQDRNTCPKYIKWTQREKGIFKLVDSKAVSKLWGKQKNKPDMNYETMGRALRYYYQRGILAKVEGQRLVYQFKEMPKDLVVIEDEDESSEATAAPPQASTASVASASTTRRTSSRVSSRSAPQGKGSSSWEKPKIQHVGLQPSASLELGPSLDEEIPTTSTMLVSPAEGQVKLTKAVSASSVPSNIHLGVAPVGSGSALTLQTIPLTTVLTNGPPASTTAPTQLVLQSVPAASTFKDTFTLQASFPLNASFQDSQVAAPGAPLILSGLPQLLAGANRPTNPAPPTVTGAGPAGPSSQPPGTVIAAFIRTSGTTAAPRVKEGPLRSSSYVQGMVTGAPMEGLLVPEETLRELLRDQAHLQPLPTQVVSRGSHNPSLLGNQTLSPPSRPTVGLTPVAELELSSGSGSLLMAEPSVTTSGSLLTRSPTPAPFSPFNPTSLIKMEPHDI
Summary of the method: as §1

[14] = target: T9, ELK4 (Homo sapiens, UniProt P28324-2 1-405)
T9 sequence: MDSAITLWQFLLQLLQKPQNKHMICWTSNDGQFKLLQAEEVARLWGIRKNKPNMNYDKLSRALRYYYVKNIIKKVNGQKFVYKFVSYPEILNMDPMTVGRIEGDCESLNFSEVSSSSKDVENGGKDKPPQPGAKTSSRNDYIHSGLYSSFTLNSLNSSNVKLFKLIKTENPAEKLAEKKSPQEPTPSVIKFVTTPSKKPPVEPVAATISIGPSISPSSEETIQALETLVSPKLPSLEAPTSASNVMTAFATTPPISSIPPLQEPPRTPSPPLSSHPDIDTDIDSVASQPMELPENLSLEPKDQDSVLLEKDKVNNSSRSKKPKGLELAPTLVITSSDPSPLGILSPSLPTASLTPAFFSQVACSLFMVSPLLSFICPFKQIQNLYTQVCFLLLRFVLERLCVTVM
Summary of the method: as §1

[15] = target: T10, ETV2 (Homo sapiens, UniProt O00321 1-342)
T10 sequence: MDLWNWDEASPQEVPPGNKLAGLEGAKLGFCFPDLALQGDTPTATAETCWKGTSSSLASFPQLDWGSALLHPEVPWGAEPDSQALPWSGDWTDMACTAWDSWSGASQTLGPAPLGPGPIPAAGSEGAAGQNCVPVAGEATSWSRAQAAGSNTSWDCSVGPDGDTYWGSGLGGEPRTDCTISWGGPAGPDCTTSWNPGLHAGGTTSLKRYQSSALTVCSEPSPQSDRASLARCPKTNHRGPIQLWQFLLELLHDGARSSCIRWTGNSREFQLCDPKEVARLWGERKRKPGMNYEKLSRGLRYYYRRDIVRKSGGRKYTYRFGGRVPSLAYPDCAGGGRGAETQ
Summary of the method: as §1

[16] = target: T11, ELF3 (Homo sapiens, UniProt P78545 1-371)
T11 sequence: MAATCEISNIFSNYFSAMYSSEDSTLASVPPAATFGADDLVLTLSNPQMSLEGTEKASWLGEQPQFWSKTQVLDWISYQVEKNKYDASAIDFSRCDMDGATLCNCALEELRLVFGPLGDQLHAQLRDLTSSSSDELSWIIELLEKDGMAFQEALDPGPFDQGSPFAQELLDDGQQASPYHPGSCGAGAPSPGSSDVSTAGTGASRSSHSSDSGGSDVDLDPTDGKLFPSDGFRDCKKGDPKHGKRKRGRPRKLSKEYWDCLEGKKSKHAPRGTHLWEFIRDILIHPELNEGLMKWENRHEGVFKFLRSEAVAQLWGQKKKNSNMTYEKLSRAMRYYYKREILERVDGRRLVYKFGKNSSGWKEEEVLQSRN
Summary of the method: as §1

[17] = target: CRX (Homo sapiens, UniProt O43186 1-299)
Sequence of CRX (O43186 whole entry): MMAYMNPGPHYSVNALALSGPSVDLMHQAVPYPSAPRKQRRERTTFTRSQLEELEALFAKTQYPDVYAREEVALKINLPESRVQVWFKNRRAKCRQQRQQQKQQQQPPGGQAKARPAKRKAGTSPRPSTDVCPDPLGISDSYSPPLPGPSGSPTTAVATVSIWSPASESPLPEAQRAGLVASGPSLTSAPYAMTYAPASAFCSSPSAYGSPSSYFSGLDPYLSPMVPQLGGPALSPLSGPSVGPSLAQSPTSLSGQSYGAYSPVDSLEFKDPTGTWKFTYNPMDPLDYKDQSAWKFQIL
Summary of the method: as §1

[18] = target: ETV1 (Homo sapiens, UniProt P50549 1-477)
Sequence of ETV1 (P50549 whole entry): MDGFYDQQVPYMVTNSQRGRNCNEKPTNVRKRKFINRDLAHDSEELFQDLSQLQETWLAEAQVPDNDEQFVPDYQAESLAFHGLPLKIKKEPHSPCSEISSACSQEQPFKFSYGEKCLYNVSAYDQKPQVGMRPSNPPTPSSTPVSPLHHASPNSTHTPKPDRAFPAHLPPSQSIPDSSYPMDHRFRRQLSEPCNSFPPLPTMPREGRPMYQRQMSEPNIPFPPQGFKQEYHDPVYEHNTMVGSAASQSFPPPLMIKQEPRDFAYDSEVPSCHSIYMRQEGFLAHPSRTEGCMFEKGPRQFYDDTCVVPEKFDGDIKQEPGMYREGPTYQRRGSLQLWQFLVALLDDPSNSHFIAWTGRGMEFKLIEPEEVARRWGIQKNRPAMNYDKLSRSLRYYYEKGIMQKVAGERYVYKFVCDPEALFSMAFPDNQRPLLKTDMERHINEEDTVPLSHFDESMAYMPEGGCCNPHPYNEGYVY
Summary of the method: as §1

Sequence	binding signal [1]	binding signal [2]	binding signal [3]	binding signal [4]	binding signal [5]	binding signal [6]	binding signal [7]	binding signal [8]	binding signal [9]	binding signal [10]	binding signal [11]	binding signal [12]	binding signal [13]	binding signal [14]	binding signal [15]	binding signal [16]	binding signal [17]	binding signal [18]
TCATGG	1.11 fold enrichment (6-mer frequency, TF over GST control)	1.05 fold enrichment (6-mer frequency, TF over GST control)	1.11 fold enrichment (6-mer frequency, TF over GST control)	1.15 fold enrichment (6-mer frequency, TF over GST control)	1.18 fold enrichment (6-mer frequency, TF over GST control)	1.12 fold enrichment (6-mer frequency, TF over GST control)	1.08 fold enrichment (6-mer frequency, TF over GST control)	1.11 fold enrichment (6-mer frequency, TF over GST control)	1.16 fold enrichment (6-mer frequency, TF over GST control)	1.05 fold enrichment (6-mer frequency, TF over GST control)	1.09 fold enrichment (6-mer frequency, TF over GST control)	1.16 fold enrichment (6-mer frequency, TF over GST control)	1.07 fold enrichment (6-mer frequency, TF over GST control)	1.05 fold enrichment (6-mer frequency, TF over GST control)	1.04 fold enrichment (6-mer frequency, TF over GST control)	1.16 fold enrichment (6-mer frequency, TF over GST control)	1.07 fold enrichment (6-mer frequency, TF over GST control)	–
ACCGCT	1.09 fold enrichment (6-mer frequency, TF over GST control)	1.12 fold enrichment (6-mer frequency, TF over GST control)	1.14 fold enrichment (6-mer frequency, TF over GST control)	1.1 fold enrichment (6-mer frequency, TF over GST control)	1.07 fold enrichment (6-mer frequency, TF over GST control)	1.09 fold enrichment (6-mer frequency, TF over GST control)	1.03 fold enrichment (6-mer frequency, TF over GST control)	1.15 fold enrichment (6-mer frequency, TF over GST control)	1.05 fold enrichment (6-mer frequency, TF over GST control)	1.17 fold enrichment (6-mer frequency, TF over GST control)	1.1 fold enrichment (6-mer frequency, TF over GST control)	1.13 fold enrichment (6-mer frequency, TF over GST control)	1.14 fold enrichment (6-mer frequency, TF over GST control)	1.18 fold enrichment (6-mer frequency, TF over GST control)	1.07 fold enrichment (6-mer frequency, TF over GST control)	1.19 fold enrichment (6-mer frequency, TF over GST control)	1.01 fold enrichment (6-mer frequency, TF over GST control)	–
CCATAC	1.23 fold enrichment (6-mer frequency, TF over GST control)	1.07 fold enrichment (6-mer frequency, TF over GST control)	1.16 fold enrichment (6-mer frequency, TF over GST control)	1.08 fold enrichment (6-mer frequency, TF over GST control)	1.18 fold enrichment (6-mer frequency, TF over GST control)	1.19 fold enrichment (6-mer frequency, TF over GST control)	1.18 fold enrichment (6-mer frequency, TF over GST control)	1.15 fold enrichment (6-mer frequency, TF over GST control)	1.2 fold enrichment (6-mer frequency, TF over GST control)	1.16 fold enrichment (6-mer frequency, TF over GST control)	1.16 fold enrichment (6-mer frequency, TF over GST control)	1.13 fold enrichment (6-mer frequency, TF over GST control)	1.27 fold enrichment (6-mer frequency, TF over GST control)	1.14 fold enrichment (6-mer frequency, TF over GST control)	1.06 fold enrichment (6-mer frequency, TF over GST control)	1.06 fold enrichment (6-mer frequency, TF over GST control)	–	1.15 fold enrichment (6-mer frequency, TF over GST control)

Source: article PMC7862700, “An all-to-all approach to the identification of sequence-specific readers for epigenetic DNA modifications on cytosine”
